The values below come from PubChem BioAssay (NCATS).

Assay [1] concerns Zika virus NS2B-NS3 protease. Description: Primary screen GU AMC qHTS for Zika virus inhibitors (AID 1347154).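 Note: 0% = no-inhibitor control and -100% = no-enzyme control; nearly all actives have a fitted effect of over 70% in size.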 The gist of the method:
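Unlinked Zika NS2B hydrophilic domain/NS3 protease domain noncovalent complex (25 nM final) in 10 mM Tris-HCl pH 8.0, 0.01% Tween 20, with AMC peptide substrate. Fluorescence (ex 340, em 450 nm) change over 15 min, room temperature; percent inhibition fitted to 4-parameter Hill equation.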
(qHTS replaces the single test concentration by a dilution series.)

Assay [2] relates to Zika virus NS2B-NS3 protease (unlinked complex). Description: Primary screen GU Rhodamine qHTS for Zika virus inhibitors: Unlinked NS2B-NS3 protease assay (AID 1347159). For activity change, negative = inhibition: % is set by controls: 0 for no effect and ±100 for the full control effect. Note: nearly all actives have a fitted effect of over 60% in size. Note: potency is the fitted concentration of half-maximal effect. The gist of the method: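 A qHTS format was used, with compound concentrations ranging up to 114 microM. Each compound was preincubated with 25 nM NS2B-NS3 protease, and the substrate was then added at 1.5 microM. Curves were fitted with a 4-parameter Hill model.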

The subject of assay [3] is Zika virus NS2B-NS3 protease (linked construct). Description: Primary screen NINDS Rhodamine qHTS for Zika virus inhibitors (AID 1347160). For activity change, negative = inhibition: % is set by controls: 0 for no effect and ±100 for the full control effect. Note: nearly all actives have a fitted effect of over 55% in size. Note: potency is the fitted concentration of half-maximal effect. Put shortly:
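Kinetic fluorescence (Ex 480 nm, Em 540 nm) over 15 min with 1.5 microM Rhodamine110 peptide and 25 nM linked protease.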

Molecules are shown by their SMILES. Inconclusive results are not listed. Values without a mark were called inactive. Calls of active or inactive are those of the source. Calls come from the whole dose curve; as a rule, active = well fitted curve in the direction sought with a large enough effect; inconclusive = small, poorly fitted or top-dose-only effect, or another doubt; inactive = no such curve, though single readings can be large; an effect the other way counts as inactive or inconclusive.

`O=c1[nH]c(=O)n([C@H]2C[C@@H](O)[C@@H](CO)O2)cc1I`: the Potency entry in assay [1] was “inactive”.
Same read-out and setting: under `CN(C)S(=O)(=O)c1ccc2c(c1)C(=Cc1cc3c([nH]1)CCCC3)C(=O)N2` stands “inactive”.
`Nc1ncnc2c1c(-c1cccc(OCc3ccccc3)c1)cn2C1CC(CN2CCC2)C1` (stereo not drawn): the Potency entry in assay [1], in assay [2] and in assay [3] was “inactive” throughout.
`O=C(O)CCNc1cc(N2CCc3ccccc3CC2)nc(-c2ccccn2)n1`: the Potency entry in assay [1] and in assay [2] was “inactive” each time. Also, in assay [3], the activity change, negative = inhibition is -4.33% [at 10.7 µM].
In the case of `CN1CCc2c(n(Cc3ccc(C(=O)NO)cc3)c3ccccc23)C1`, the Potency result in assay [1], in assay [2] and in assay [3] was “inactive” throughout.
For the compound `CCCCn1c(=O)n(Cc2ccccc2F)c(=O)c2[nH]c(Cc3ccc(NC(C)=O)cc3)nc21`, the Potency entry in assay [1], in assay [2] and in assay [3] was “inactive” each time.
Turning to `COc1ccc(CCN(C)CCCOc2ccc(S(=O)(=O)c3[nH]c4ccccc4c3C(C)C)cc2)cc1OC`, the Potency entry in assay [1] was “inactive”.
Take `CS(=O)(=O)c1ccc(C2=C(c3ccccc3)C(=O)OC2)cc1`: the Potency entry in assay [1], in assay [2] and in assay [3] was “inactive” each time.
Consider `CN1CCN(c2ncc(-c3cc(Cl)cc(Cl)c3Cl)c(N)n2)CC1`, for which the Potency result in assay [1] is “inactive”.
With `CC(C)C[C@@H](C(=O)N[C@H](C(=O)OC1CCCC1)c1ccccc1)[C@H](O)C(=O)NO`, the Potency entry in assay [1] is “inactive”.
As to `CCn1c(-c2nonc2N)nc2cncc(CNC3CCNCC3)c21`, the Potency result in assay [1], in assay [2] and in assay [3] was “inactive” throughout.
On to `Cc1cc2c(cc1C1(c3ccc(C(=O)O)cn3)CC1)C(C)(C)CCC2(C)C`, for which the Potency entry in assay [1] was “inactive”. Besides, the Potency was 10 µM (active) in assay [2] and 14.1 µM (active) in assay [3].
Take `COc1cc2ncnc(Nc3cc(Br)c(O)c(Br)c3)c2cc1OC`: the Potency entry in assay [1] and in assay [3] was “inactive” each time.
With `CNc1nc(Nc2ccc(C(=O)N3CCOCC3)cc2OC)ncc1Cl`, the Potency result in assay [1], in assay [2] and in assay [3] was “inactive” each time.
For `CC1(C)CC(=O)c2c(C(F)(F)F)nn(-c3ccc(C(N)=O)c(NC4CCC(O)CC4)c3)c2C1` (stereo not drawn), the Potency entry in assay [1], in assay [2] and in assay [3] was “inactive” each time.
Regarding `CN(C)CCOc1cc(-c2cn[nH]c2)ccc1NC(=O)C1COc2ccccc2O1` (stereo not drawn), the Potency result in assay [1], in assay [2] and in assay [3] was “inactive” each time.
In the case of `CC1=C(C(=O)Nc2cc3cn[nH]c3cc2F)C(c2ccc(C(F)(F)F)cc2)CC(=O)N1` (stereo not drawn), the Potency entry in assay [1], in assay [2] and in assay [3] was “inactive” in each case.
Regarding `CC1CCN(c2cc(N3CCN(C)CC3)ccc2NC(=O)c2cc(C#N)c[nH]2)CC1`, the Potency result in assay [1], in assay [2] and in assay [3] was “inactive” each time.
With `CCN1CCC(n2cc(CNc3cc(Cl)c4ncc(C#N)c(Nc5ccc(F)c(Cl)c5)c4c3)nn2)CC1`, the Potency entry in assay [1], in assay [2] and in assay [3] was “inactive” each time.
With `CNC1CCC(N(Cc2cccc(-c3ccncc3)c2)C(=O)c2sc3ccccc3c2Cl)CC1` (stereo not drawn), the Potency result in assay [1], in assay [2] and in assay [3] was “inactive” throughout.
As for `COc1ccc(CCC(=O)Nc2nc3ccc(Cl)cc3s2)cc1OC`, the Potency result in assay [1], in assay [2] and in assay [3] was “inactive” throughout.
In the case of `COc1nccc(-c2c(-c3ccc(F)cc3)ncn2C2CCNCC2)n1`, the Potency entry in assay [1], in assay [2] and in assay [3] was “inactive” throughout.
On to `O=C1C(c2c(O)[nH]c3ccccc23)=Nc2ccccc21`, for which the Potency entry in assay [1], in assay [2] and in assay [3] was “inactive” each time.
In the case of `COc1cc2nccc(Oc3ccc(NC(=O)Nc4cc(C)on4)c(Cl)c3)c2cc1OC`, the Potency entry in assay [1], in assay [2] and in assay [3] was “inactive” each time.
On to `CN1C(=O)C(Cc2c[nH]c3ccccc23)NC1=S` (stereo not drawn), for which the Potency result in assay [1], in assay [2] and in assay [3] was “inactive” in each case.
Consider `C[C@@]1(c2cc(-c3cncnc3)c(F)cc2F)CCSC(N)=N1`, for which the Potency entry in assay [1], in assay [2] and in assay [3] was “inactive” in each case.
With `CCN1CCN(c2ccc(Nc3cc(N(C)C(=O)Nc4c(Cl)c(OC)cc(OC)c4Cl)ncn3)cc2)CC1`, the Potency result in assay [1], in assay [2] and in assay [3] was “inactive” throughout.
As to `O=c1[nH]nc(OCCCc2ccc(Cl)cc2)c(NCc2cccnc2)c1Br`, the Potency result in assay [1] and in assay [3] was “inactive” in each case.
For `Cc1nc2c([nH]1)CCN(C(=O)c1ccc(NC(=O)c3ccccc3-c3ccccc3)cc1)c1ccccc1-2`, the Potency entry in assay [1], in assay [2] and in assay [3] was “inactive” throughout.
On to `C=CC(=O)Nc1cccc(Sc2nc(Nc3ccc(N4CCN(C)CC4)cc3)ncc2Cl)c1`, for which the Potency result in assay [1], in assay [2] and in assay [3] was “inactive” throughout.
Consider `COc1nccc(-c2c(-c3ccc(F)cc3)ncn2C2CCC(O)CC2)n1` (stereo not drawn), for which the Potency result in assay [1], in assay [2] and in assay [3] was “inactive” throughout.
Take `Cc1cccc2c1CC[C@H](CN1CCC(c3c(Cl)cccc3Cl)CC1)C[C@@H]2O`: the Potency entry in assay [1], in assay [2] and in assay [3] was “inactive” throughout.
For `Cc1cc(C(C)Nc2ccccc2)c2nc(N3CCOCC3)cc(=O)n2c1` (stereo not drawn), the Potency entry in assay [1], in assay [2] and in assay [3] was “inactive” throughout.
On to `CN1CCC(COc2cnc(-c3cccc(Cn4nc(-c5cccc(C#N)c5)ccc4=O)c3)nc2)CC1`, for which the Potency entry in assay [1], in assay [2] and in assay [3] was “inactive” throughout.
As to `COc1nc(C)cnc1NS(=O)(=O)c1cccnc1-c1ccc(-c2nnco2)cc1`, the Potency entry in assay [1], in assay [2] and in assay [3] was “inactive” throughout.
